Assay outcomes: PubChem, National Center for Advancing Translational Sciences (NCATS)
Sampled rows, rich in hits. Any-hit rate of the full collection: about 22%.
CHX counter: affects cycloheximide protein synthesis inhibition readout, counter-screen; cell reporter, cycloheximide protein synthesis inhibition counterscreen; AID 2314; actives 12% (n = 300,000); max response, %; in the data active = max response mostly above about 13%, no sharp cut-off; inactive = mostly below about 14%; note: read at 38.3 µM for the half of the compounds with a filed dose; 0% is about no effect
Pf growth 48h: P. falciparum growth inhibition at 48 hours (one generation); P. falciparum luciferase growth in erythrocytes, 48 h; Potency, µM (doses to about 28.7 µM), without a hit: at the top dose activity change, negative = inhibition, actives largely listed as inhibitors; AID 504832; actives 5.9% (n = 310,000); note: potency is the fitted concentration of half-maximal effect; % is set by controls: 0 for no effect and ±100 for the full control effect
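First compound was added to culture medium, then infected red cells at 0.1% parasitemia and 2% hematocrit (final). After incubation at 37 C under 5% CO2, luciferase detection reagent was dispensed and light output recorded.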
Shiga toxin inh: Shiga toxin inhibition. Vero cells, Shiga toxin protein synthesis inhibition reporter. inhibition, % at 38.7 µM. actives 9.2% (n = 290,000); in the data active = inhibition mostly above about 28%, no sharp cut-off; inactive = mostly below about 43%; note: 0% is about no effect
Pf growth 96h: inhibits malaria parasite growth, 96 h | P. falciparum luciferase reporter growth, 96 h | Potency, µM (doses to about 28.7 µM), for inactives: at the top dose activity change, negative = inhibition, hits mostly inhibitors | actives 6.9% (n = 320,000); note: potency is the fitted concentration of half-maximal effect; % is set by controls: 0 for no effect and ±100 for the full control effect
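Two-generation exposure (96 h) targets delayed-death phenotype. Reporter parasites carrying integrated firefly luciferase, in red cells at 2% hematocrit and 0.05% parasitemia final, kept at 37 C, 5% CO2; luminescence loss indicates inhibition.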
LmPK inh: blocks Leishmania mexicana pyruvate kinase activity | Q27686 | purified LmPK, Kinase-Glo ATP luminescence, 1 h | Potency, µM (doses to about 57.5 µM), for inactives: top-dose activity change, negative = inhibition, usual class: inhibitors | actives 0.37% (n = 290,000) | AID 1721; note: potency is the fitted concentration of half-maximal effect; % is set by controls: 0 for no effect and ±100 for the full control effect
Target sequence (Q27686 whole entry, looked up): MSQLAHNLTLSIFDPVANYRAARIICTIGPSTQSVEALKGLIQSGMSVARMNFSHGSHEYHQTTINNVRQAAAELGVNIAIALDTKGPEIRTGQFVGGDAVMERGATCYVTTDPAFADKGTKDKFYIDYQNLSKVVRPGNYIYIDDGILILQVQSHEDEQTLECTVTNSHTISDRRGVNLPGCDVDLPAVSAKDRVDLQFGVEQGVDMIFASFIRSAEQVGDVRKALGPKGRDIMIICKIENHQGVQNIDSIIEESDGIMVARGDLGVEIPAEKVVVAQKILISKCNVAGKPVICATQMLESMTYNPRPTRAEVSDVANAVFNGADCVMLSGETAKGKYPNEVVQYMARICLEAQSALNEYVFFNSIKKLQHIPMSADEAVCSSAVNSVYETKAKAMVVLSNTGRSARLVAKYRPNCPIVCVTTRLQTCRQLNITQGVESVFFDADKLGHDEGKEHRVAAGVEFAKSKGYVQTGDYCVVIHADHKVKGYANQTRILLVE
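qHTS format; LmPK 0.1 nM; substrates PEP 0.5 mM and ADP 0.1 mM. One-hour room-temperature incubation, then coupled luciferase luminescence; 0.5 nM enzyme wells mark activation.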
An asterisk follows results filed as active; i = inactive; u = inconclusive; x = not tested or not shown; ! = not confirmed by another sample. Unless noted, calls come from the whole dose curve; as a rule, active = well fitted inhibition curve with a large enough effect; inconclusive = small, poorly fitted or top-dose-only effect, or another doubt; inactive = no such curve, though single readings can be large or run the other way.

SMILES | CHX counter | Pf growth 48h | Shiga toxin inh | Pf growth 96h | LmPK inh
Cc1ccc(C(=O)NCCN2C3=NC[C@@H](Cc4ccccc4)N3C[C@H]2Cc2ccc(O)cc2)cc1Br | -2.5 | 9.28µM* | -15.7 | u | 4.7%
CC(=O)Nc1ccc(OC(=O)c2ccc(Br)c([N+](=O)[O-])c2)cc1 | -2.8 | 1.3% | 12.1 | 22.4% | 1.8%
S=C(NCCSCc1ccc(Cl)cc1Cl)Nc1ccccc1 | -1.5 | u | -3.1 | u | 8.0%
Cc1cccc(N2CCN(C(=O)c3ccc4c(c3)NC(=O)C(CSCc3cccc(F)c3)N4)CC2C)c1 (centres undefined) | 1.0 | -8.5% | 11.1 | 49.2% | 1.2%
Cc1c(NC(=S)Nc2ccc(Cl)cc2)c(=O)n(-c2ccccc2)n1C | -2.5 | -2.2% | 9.5 | 9.1% | 0.3%
Cc1ccc(N/C=C/c2onc(C)c2[N+](=O)[O-])cc1 | 74.5* | 103.4% | 117.4* | 95.3% | -13.9%
COCC1CCN(Cc2nc(COc3ccccc3)no2)C1 (centres undefined) | 15.1* | u | 31.1* | 0.0% | -1.6%
CS(=O)(=O)N1CCN(CC(=O)NC2CCCCC2)CC1 | -2.5 | 22.7% | -3.6 | 3.1% | 5.3%
O=c1c2nnn(-c3ccc(Br)cc3)c2ncn1Cc1ccccn1 | 12.8 | 37.2% | 23.5 | 57.3% | -6.8%
C=CCN1C(=O)/C(=C/c2ccc3c(c2)CCCN3CCC)C(=O)NC1=S | 11.4* | 21.6% | 2.1 | 40.0% | -26.3%
CCn1c2ccccc2c2cc([N+](=O)[O-])ccc21 | -2.8 | u | -4.4 | 4.5% | 2.8%
Cn1c(CO)cnc1SCc1ccc(F)cc1 | 17.2* | i | 49.9* | -0.3% | -9.1%
N#CC1(NC(=O)CN2C(=O)NC3(CCCCCC3)C2=O)CCCCC1 | x | -18.9% | x | -17.2% | x
Cc1ccccc1-n1c(-c2ccc(Cl)cc2)cnc1SCC(=O)NC1CCS(=O)(=O)C1 (centres undefined) | -3.2 | u | 0.7 | u | -6.5%
COC(=O)c1oc(-c2ccc(Cl)cc2)nc1C | 20.3 | 24.9% | 39.9 | 20.9% | -9.8%
CC(C)Cc1cc(C(=O)Nc2cc(Cl)ccc2Cl)no1 | -2.0 | 0.6% | 7.1 | 38.7% | -2.9%
O=C(Nc1ccc(-c2csc(Nc3ccc(Cl)cc3)n2)cc1)c1cccc(C(F)(F)F)c1 | -3.2 | u | -5.4 | 10.4µM* | -0.6%
C/C(=N\NC(=O)C1CC1)c1ccc(Cl)cc1 | -2.8 | u | -3.4 | 5.22µM* | -2.1%
O=C(N/N=C/c1ccc([N+](=O)[O-])o1)c1cc(-c2ccncc2)nc2ccccc12 | 1.6 | u | 27.3 | 0.928µM* | 2.7%
N#C/C(=C\c1cccc(NC(=O)c2ccccc2Cl)c1)C(=O)NCCc1ccccc1 | 1.4 | 11.4% | 2.5 | u | 0.2%
O=S(=O)(c1ccc2ccccc2c1)N(CC(O)COCc1ccco1)c1ccccc1 (centres undefined) | 22.0 | -19.1% | 43.7 | -17.2% | 3.3%
COc1ccc(C(=O)N2CCc3cc4c(cc3C2C)OCCCO4)cc1 (centres undefined) | -0.9 | u | 7.2 | 13.1µM* | -13.5%
Cc1cccc(CN(C)C)c1OC(=O)N(C)C | 6.7 | 19.4% | -15.1 | 5.86µM* | 2.4%
CC[C@H](C)[C@H](NC(=O)[C@H](Cc1ccc(O)cc1)NC(=O)[C@@H]1CCCN1C(=O)[C@@H](NC(=O)[C@@H](N)CCCCN)[C@@H](C)CC)C(=O)N[C@@H](CC(C)C)C(=O)O | -3.5 | x | 2.3 | x | x
Cc1ccc(-n2ncc3c(SCc4ccccn4)ncnc32)c(C)c1 | 44.5* | u | 110.5* | u | -0.5%
SMILES | CHX counter | Pf growth 48h | Shiga toxin inh | Pf growth 96h | LmPK inh
CC1(C)CC(=O)c2sc(N3CCCCC3)nc2C1 | 28.6* | 89.8% | 92.0* | 259.6% | -1.6%
COC(=O)c1ccccc1S(=O)(=O)N(Cc1cc2cc3c(cc2[nH]c1=O)OCO3)C1CCCCC1 | 11.0 | 8.28µM* | -9.1 | 11.1% | -1.5%
COc1ccc(C(=O)C2CCCN(Cc3cccn3-c3cccnc3)C2)cc1OC (centres undefined) | 2.9 | u | -2.7 | 39.3% | 4.6%
CCCCn1c(N)c(N(CCOC)C(=O)C2CCN(S(=O)(=O)c3ccc(C)cc3C)CC2)c(=O)[nH]c1=O | x | 13.1µM* | x | u | x
CC(C)(CNc1ccc(C(F)(F)F)cc1[N+](=O)[O-])N1CCOCC1 | -1.2 | 9.28µM* | 6.7 | 5.86µM* | 2.2%
CCOc1ccccc1C(=O)Nc1ccc(S(=O)(=O)Nc2nccc(C)n2)cc1 | -1.6 | -10.1% | -5.0 | 13.1µM* | -5.9%
COc1ccc(C(=O)NCc2ccccn2)cc1 | 12.7 | 31.9% | 8.2 | -2.7% | 1.1%
